In PubChem BioAssay (NCATS):
Results filed as inconclusive are left out. The source holds several records for some structures; these can differ, active in one and inactive in another. Activity calls are given as the source filed them. Unless noted, calls follow the shape of the dose curve; as a rule, active = well fitted curve in the direction sought with a large enough effect; inconclusive = small, poorly fitted or top-dose-only effect, or another doubt; inactive = no such curve, though single readings can be large; an effect the other way counts as inactive or inconclusive.

What was measured:
[1] = target: Cytochrome P450 1A2 (Homo sapiens) (UniProt P05177); experiment: p450-cyp1a2 (AID 410; calls by dose curve; also: potency is read from the fitted curve at half-maximal effect;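 as to activity change, negative = inhibition: -100% = full effect of reference inhibitor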)
Method in brief: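 Luminescent readout of luciferin formed from Luciferin-ME by human CYP1A2; data normalized against complete inhibition by 57 uM furafylline. Enzyme 20nM, substrate 100uM at Km, 100mM KPO4 buffer, 60 min reaction at room temperature.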

[2] = NFAT Signaling Pathway (AID 444; active = well fitted curve in either direction with a large enough effect, not every such curve was filed as active;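 also: carbachol stimulus at about its EC50 of 1 µM final; % is scaled to controls: 0 for no effect and ±100 for the full control effect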); conditions: Jurkat NFAT-bla M1, carbachol, beta-lactamase ratio, 5 h; at 17.2 µM (top of the series) unless noted
Method in brief: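 Jurkat cells with NFAT-driven β-lactamase reporter and co-expressed M1 receptor, stimulated with carbachol (final 1 uM, ~EC50), compound titration, 5 h at 37 °C. CCF4 loaded 1 h at RT; 460/530 nm ratio gave %activity and AC50.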

[3] = Stat Signaling Pathway (AID 446; active = well fitted curve in either direction with a large enough effect, not every such curve was filed as active;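 also: ME-180 cervical cancer cells given 40 pM IL-6 alongside compound; SIE-controlled beta-lactamase reporter measured as 460/530 nm FRET emission ratio; % is scaled to controls: 0 for no effect and ±100 for the full control effect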)
Method in brief: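 Reporter line: ME-180 cervical carcinoma, SIE-beta-lactamase. Treatment: compound with 40 pM IL-6, 5 hrs, 37 C, in low-serum OPTI-MEM with 10 mM HEPES pH 7.3. Detection: 460/530 nm fluorescence.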

[4] = target: Glucocorticoid receptor (Homo sapiens) (UniProt P04150); experiment: GR-GFP Redistribution (AID 450;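 active = compounds whose dose series gives a full or clear partial fitted curve of increased nuclear translocation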; also: potency is read from the fitted curve at half-maximal effect); conditions: U2OS GR-GFP nuclear translocation, laser cytometry, 2 h
[5] = target: 3',5'-cyclic-AMP phosphodiesterase 4B (Homo sapiens) (UniProt Q07343); experiment: qHTS Assay for Inhibitors of PDE-IV (AID 607; active = well fitted activation curve with a large enough effect in the main read-out, with a control signal flat, not every such curve was filed as active; also: % of control where 0% means no effect)
Method in brief: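 Cell-based read-out of cAMP via a modified cyclic nucleotide-gated channel and membrane potential dye (535/590 nm) in HEK293 cells expressing PDE4 endogenously. Compounds tested up to 22.9 uM final; 100 uM RO 20-1724 reference.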

7G8 = experiment: qHTS profiling for inhibitors of Plasmodium falciparum proliferation (AID 504749); also: nearly all actives have a fitted effect of over 60% in size; also: potency is read from the fitted curve at half-maximal effect; conditions: P. falciparum in erythrocytes, SYBR Green DNA, 72 h; series mostly up to 12.8 µM
Method in brief: (§1)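 P. falciparum-infected erythrocytes (0.3% parasitemia, 2.5% hematocrit) incubated with compound 72 h at 37 C, 5% CO2. Parasite DNA detected by SYBR Green after lysis, overnight at room temperature; normalised to 0.29 uM artemisinin and DMSO.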

CP215 = experiment: as above; conditions: P. falciparum in erythrocytes, SYBR Green DNA, 72 h; series mostly up to 12.8 µM
Method in brief: as §1

DFO2036 = experiment: as above; conditions: P. falciparum in erythrocytes, SYBR Green DNA, 72 h; series mostly up to 12.8 µM
Method in brief: as §1

DIV14 = experiment: as above; conditions: P. falciparum in erythrocytes, SYBR Green DNA, 72 h; series mostly up to 12.8 µM
Method in brief: as §1

DIV17 = experiment: as above; conditions: P. falciparum in erythrocytes, SYBR Green DNA, 72 h; series mostly up to 12.8 µM
Method in brief: as §1

GB4 = experiment: as above; conditions: P. falciparum in erythrocytes, SYBR Green DNA, 72 h; series mostly up to 12.8 µM
Method in brief: as §1

ICS = experiment: as above; conditions: P. falciparum in erythrocytes, SYBR Green DNA, 72 h; series mostly up to 12.8 µM
Method in brief: as §1

[6] = target: Cytochrome P450 3A4 (Homo sapiens) (UniProt P08684); experiment: qHTS Assay for Activators of Cytochrome P450 3A4 (AID 885); also: nearly all actives have a fitted effect of over 65% in size
Method in brief: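 Signal was normalized against complete inhibition by 57 uM ketoconazole. The reaction used 20nM CYP3A4 with 25uM Luciferin-PPXE, 10-min compound preincubation and a 60-min NADPH-supported step at RT.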

[7] = S16 Schwann cell PMP22 intronic element beta-lactamase assay (AID 624044; calls by dose curve;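 also: 0% = DMSO and -100% = potassium clavulanate positive control; nearly all actives have a fitted effect of over 15% in size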)
Method in brief: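 Rat S16 Schwann cells with beta-Lac driven by a PMP22 intronic element, compound-treated 24 h at 37 °C. LiveBLAzer FRET B/G read: 460 nm normalized to potassium clavulanate vs DMSO; 535 nm FRET as viability; concentration-effect curves classified.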

W2 = experiment: qHTS profiling for inhibitors of Plasmodium falciparum proliferation (AID 504749); also: nearly all actives have a fitted effect of over 60% in size; also: potency is read from the fitted curve at half-maximal effect; conditions: P. falciparum in erythrocytes, SYBR Green DNA, 72 h; series mostly up to 12.8 µM
Method in brief: as §1

[8] = Confirmation and Secondary Assay for Modulators of Hemoglobin Beta Chain Splicing at IVS2 654 locus (AID 910);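 also: HeLa cells stably carrying EGFP split by mutant beta-globin IVS2-654 intron; % of control where 0% means no effect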
Method in brief: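 HeLa cells stably expressing EGFP interrupted by β-globin IVS2-654 intron, seeded overnight in Opti-MEM/2% FCS, then treated 2 days at 37 °C. Restored splicing read as total peak GFP intensity per well by laser scanning cytometry (488 nm excitation, 500–520 nm emission); 500 nM antisense PNA as control.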

[9] = Confirmation and Secondary Assay for Modulators of Hemoglobin Beta Chain Splicing at IVS2 705 locus (AID 930);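 also: HeLa cells stably expressing the EGFP-705 splicing reporter; GFP fluorescence per well restored by corrected splicing of the IVS2-705 intron in EGFP; % of control where 0% means no effect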
Method in brief: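 HeLa cells stably carrying EGFP interrupted by mutant beta-globin intron 2 (IVS2-705) treated 2 days at 37C with compound; 500 nM antisense PNA as control. Correct splicing read as total peak GFP intensity per well by laser-scanning cytometry.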

[10] = target: Cytochrome P450 3A4 (Homo sapiens) (UniProt P08684); experiment: qHTS Assay for Inhibitors and Substrates of Cytochrome P450 3A4 (AID 884); also: potency is read from the fitted curve at half-maximal effect; nearly all actives have a fitted effect of over 50% in size
Method in brief: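 20 nM human CYP3A4 with 25 uM Luciferin-PPXE (at KM) in 200 mM KPO4, preincubated 10 min with compound; NADPH regeneration started a 60 min RT reaction. Luciferin detected by luminescence, normalized to 57 uM ketoconazole as full inhibition.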

[11] = target: Cytochrome P450 2D6 (Homo sapiens) (UniProt P10635); experiment: qHTS Assay for Inhibitors and Substrates of Cytochrome P450 2D6 (AID 891); also: potency is read from the fitted curve at half-maximal effect; nearly all actives have a fitted effect of over 60% in size
Method in brief: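 Human CYP2D6 (5 nM) with 30 uM Luciferin-ME EGE (at Km) in 100 mM KPO4, compound preincubated 10 min, then NADPH regeneration system for 60 min at room temperature. Luciferin read by luminescence; normalized to 1.43 uM quinidine.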

Cytochrome P450 1A2 (Homo sapiens), sequence (P05177 whole entry, looked up): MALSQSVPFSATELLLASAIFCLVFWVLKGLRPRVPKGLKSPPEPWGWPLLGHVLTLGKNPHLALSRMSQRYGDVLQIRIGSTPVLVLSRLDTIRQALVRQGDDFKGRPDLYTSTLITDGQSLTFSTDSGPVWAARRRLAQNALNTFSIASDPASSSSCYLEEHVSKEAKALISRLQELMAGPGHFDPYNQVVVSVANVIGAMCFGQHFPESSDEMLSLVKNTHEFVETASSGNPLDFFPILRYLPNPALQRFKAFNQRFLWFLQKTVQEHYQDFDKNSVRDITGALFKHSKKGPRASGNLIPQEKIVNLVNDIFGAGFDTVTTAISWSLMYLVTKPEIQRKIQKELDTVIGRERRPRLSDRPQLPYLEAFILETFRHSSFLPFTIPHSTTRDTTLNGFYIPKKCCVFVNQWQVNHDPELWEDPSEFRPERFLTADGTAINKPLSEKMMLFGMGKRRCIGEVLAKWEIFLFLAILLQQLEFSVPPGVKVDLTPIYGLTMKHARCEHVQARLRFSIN
Cytochrome P450 3A4 (Homo sapiens), sequence (P08684 whole entry, looked up): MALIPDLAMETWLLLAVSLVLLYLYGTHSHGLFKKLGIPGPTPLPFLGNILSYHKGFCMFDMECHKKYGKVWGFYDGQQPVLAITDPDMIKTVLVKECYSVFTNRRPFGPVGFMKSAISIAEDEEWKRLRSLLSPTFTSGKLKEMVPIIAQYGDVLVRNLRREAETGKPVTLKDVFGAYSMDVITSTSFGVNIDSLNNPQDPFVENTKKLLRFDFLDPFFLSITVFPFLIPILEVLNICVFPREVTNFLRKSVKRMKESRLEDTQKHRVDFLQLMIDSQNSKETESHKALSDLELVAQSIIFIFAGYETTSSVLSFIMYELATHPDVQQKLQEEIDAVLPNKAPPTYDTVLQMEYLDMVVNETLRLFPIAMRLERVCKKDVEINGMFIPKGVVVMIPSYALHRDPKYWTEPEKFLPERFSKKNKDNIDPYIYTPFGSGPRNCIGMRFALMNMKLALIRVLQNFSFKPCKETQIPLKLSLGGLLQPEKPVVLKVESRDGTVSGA
3',5'-cyclic-AMP phosphodiesterase 4B (Homo sapiens), sequence (Q07343 whole entry, looked up): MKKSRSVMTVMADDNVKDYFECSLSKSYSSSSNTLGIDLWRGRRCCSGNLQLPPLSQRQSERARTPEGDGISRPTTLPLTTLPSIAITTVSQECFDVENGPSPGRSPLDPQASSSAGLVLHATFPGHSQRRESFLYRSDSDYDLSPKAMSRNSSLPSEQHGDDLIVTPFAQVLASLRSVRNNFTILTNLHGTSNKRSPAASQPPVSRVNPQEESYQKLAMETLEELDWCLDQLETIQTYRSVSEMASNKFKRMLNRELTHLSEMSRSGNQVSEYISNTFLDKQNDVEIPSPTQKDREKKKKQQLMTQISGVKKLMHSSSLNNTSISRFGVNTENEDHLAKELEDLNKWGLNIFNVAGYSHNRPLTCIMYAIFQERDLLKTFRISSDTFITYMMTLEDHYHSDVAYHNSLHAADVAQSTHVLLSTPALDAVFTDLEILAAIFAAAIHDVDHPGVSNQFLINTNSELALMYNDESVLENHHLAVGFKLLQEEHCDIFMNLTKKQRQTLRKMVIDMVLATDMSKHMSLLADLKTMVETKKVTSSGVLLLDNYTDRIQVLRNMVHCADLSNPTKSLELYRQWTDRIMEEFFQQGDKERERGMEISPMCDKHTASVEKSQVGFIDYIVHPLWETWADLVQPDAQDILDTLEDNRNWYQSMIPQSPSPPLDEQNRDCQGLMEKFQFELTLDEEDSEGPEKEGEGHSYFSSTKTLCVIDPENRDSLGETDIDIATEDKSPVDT
Glucocorticoid receptor (Homo sapiens), sequence (P04150 whole entry, looked up): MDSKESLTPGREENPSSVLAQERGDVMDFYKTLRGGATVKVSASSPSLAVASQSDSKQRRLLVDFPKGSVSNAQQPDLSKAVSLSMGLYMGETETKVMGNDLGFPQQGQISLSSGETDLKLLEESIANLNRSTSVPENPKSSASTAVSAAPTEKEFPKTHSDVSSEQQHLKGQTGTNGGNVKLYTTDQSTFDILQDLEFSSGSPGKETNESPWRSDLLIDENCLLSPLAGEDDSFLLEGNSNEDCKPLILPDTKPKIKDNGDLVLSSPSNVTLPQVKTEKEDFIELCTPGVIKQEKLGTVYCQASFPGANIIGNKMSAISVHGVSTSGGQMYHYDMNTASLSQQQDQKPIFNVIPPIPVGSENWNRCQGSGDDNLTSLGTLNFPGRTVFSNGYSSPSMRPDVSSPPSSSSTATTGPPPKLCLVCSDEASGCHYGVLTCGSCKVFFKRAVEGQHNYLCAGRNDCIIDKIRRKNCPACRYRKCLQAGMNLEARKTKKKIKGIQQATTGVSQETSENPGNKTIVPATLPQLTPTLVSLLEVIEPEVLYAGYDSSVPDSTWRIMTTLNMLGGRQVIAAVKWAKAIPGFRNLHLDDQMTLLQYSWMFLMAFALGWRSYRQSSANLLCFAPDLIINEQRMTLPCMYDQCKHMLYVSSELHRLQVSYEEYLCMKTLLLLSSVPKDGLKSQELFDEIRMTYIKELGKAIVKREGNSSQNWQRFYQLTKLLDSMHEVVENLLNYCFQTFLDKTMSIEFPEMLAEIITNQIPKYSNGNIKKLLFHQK
Cytochrome P450 2D6 (Homo sapiens), sequence (P10635 whole entry, looked up): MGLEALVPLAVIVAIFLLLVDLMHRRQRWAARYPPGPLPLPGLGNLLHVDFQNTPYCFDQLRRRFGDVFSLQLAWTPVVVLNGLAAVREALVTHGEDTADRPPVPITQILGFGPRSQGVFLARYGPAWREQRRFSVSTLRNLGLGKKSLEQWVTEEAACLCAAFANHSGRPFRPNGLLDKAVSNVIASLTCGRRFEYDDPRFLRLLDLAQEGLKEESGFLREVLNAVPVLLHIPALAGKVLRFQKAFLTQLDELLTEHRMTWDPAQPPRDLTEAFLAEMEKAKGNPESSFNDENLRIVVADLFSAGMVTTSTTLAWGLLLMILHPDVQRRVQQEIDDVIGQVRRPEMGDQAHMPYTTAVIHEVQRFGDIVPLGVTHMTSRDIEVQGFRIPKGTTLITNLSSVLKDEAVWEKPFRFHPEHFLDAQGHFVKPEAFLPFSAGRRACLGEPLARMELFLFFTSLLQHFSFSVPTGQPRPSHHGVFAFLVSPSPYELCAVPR

CO[C@H]1[C@@H](OC(N)=O)[C@H](O)[C@@H](Oc2ccc3c(O)c(NC(=O)c4ccc(O)c(CC=C(C)C)c4)c(=O)oc3c2C)OC1(C)C
inactive: Potency [1] | activity change, negative = inhibition [2] -13.7% | outcome [3] | Potency [4] > 20.6 µM | outcome [5] | Potency (7G8) | Potency (CP215) | Potency (DFO2036) | Potency (DIV14) | Potency (DIV17) | Potency (GB4) | Potency (ICS)

CC=C(/C(=C/C)c1ccc(O)cc1)c1ccc(O)cc1
inactive: outcome [3] | Potency [4] > 20.6 µM | outcome [5] | Potency [6] | Potency [7] | Potency (7G8) | Potency (CP215) | Potency (DFO2036) | Potency (DIV14) | Potency (DIV17) | Potency (GB4) | Potency (ICS) | Potency (W2)
active: Potency [1] 15.8 µM

C=C(C)[C@H]1CC[C@]2(CO)CC[C@]3(C)[C@@H](CC[C@H]4[C@@]5(C)CC[C@@H](O)C(C)(C)[C@@H]5CC[C@@]43C)[C@H]12
inactive: Potency [1] | activity change, negative = inhibition [2] -4.45% | outcome [3] | Potency [4] > 20.6 µM | outcome [5]

CC[C@@H]1OC(=O)[C@H](C)[C@H](O[C@@H]2C[C@](C)(OC)[C@H](O)[C@H](C)O2)[C@H](C)[C@H](O[C@@H]2O[C@@H](C)C[C@@H](N(C)C)[C@@H]2O)[C@](C)(O)C[C@H](C)C(=NOCOCCOC)[C@H](C)[C@H](O)[C@]1(C)O
inactive: Potency [1] | activity change, negative = inhibition [2] -1.03% | outcome [3] | Potency [4] > 20.6 µM | outcome [5] | Potency [6] | Potency [7] | Potency (7G8) | Potency (DIV14) | Potency (DIV17) | Potency (GB4) | Potency (ICS)

COc1cc2c(cc1OC)-c1cc3ccc(OC)c(OC)c3c[n+]1CC2
inactive: Potency [1] | activity change, negative = inhibition [2] -18.1% | outcome [3] | outcome [5] | Potency [6] | Potency [8] | Potency [9]

COc1cccc(-c2nc(NCCc3c[nH]c4ccc(OC)cc34)c3ccccc3n2)c1
active: Potency [1] 1.58 µM | Potency [10] 2 µM
inactive: Potency [4] > 46 µM | Potency [6] | Potency [8] | Potency [9]

C[C@@H](Cc1cccc(C(F)(F)F)c1)NCCOC(=O)c1ccccc1
inactive: activity change, negative = inhibition [2] -24.1% | outcome [3] | Potency [4] > 20.6 µM
active: Potency [1] 0.794 µM | Potency [11] 0.0158 µM

CN1CCC[C@@H](CC2c3ccccc3Sc3ccccc32)C1
inactive: Potency [1] | outcome [3] | Potency [4] > 20.6 µM | outcome [5] | Potency [7]
active: activity change, negative = inhibition [2] -49.6% | Potency [11] 0.316 µM | Potency (7G8) 3.98 µM | Potency (DIV14) 2.28 µM | Potency (W2) 1.44 µM

Nc1c2ccccc2nc2c(O)cccc12
active: Potency [1] 6.31 µM
inactive: activity change, negative = inhibition [2] -1.27% | outcome [3] | Potency [4] > 20.6 µM | outcome [5]

NC[C@@H]1O[C@H](O[C@@H]2[C@H](O[C@@H]3O[C@H](CO)[C@@H](COC[C@H]4O[C@@H](CN)[C@@H](O)[C@@H](O)[C@@H]4N)[C@@H]3O)[C@@H](O)[C@@H](N)C[C@H]2N)[C@@H](N)[C@H](O)[C@@H]1O
inactive: Potency [1] | activity change, negative = inhibition [2] -1.32% | outcome [3] | Potency [4] > 20.6 µM | outcome [5]

CN(C)CCn1nnnc1SCC1=C(C(=O)O)N2C(=O)[C@@H](NC(=O)Cc3csc(N)n3)[C@@H]2SC1
inactive: Potency [1] | activity change, negative = inhibition [2] -2.63% | outcome [3] | Potency [4] > 20.6 µM | outcome [5] | Potency (CP215)
active: Potency (7G8) 3.55 µM | Potency (ICS) 2.51 µM | Potency (W2) 6.42 µM

CS(=O)(=O)c1ccc([C@H](O)[C@H](CO)NC(=O)C(Cl)Cl)cc1
inactive: Potency [1] | activity change, negative = inhibition [2] 1.44% | outcome [3] | Potency [4] > 20.6 µM | outcome [5] | Potency (7G8) | Potency (DIV14) | Potency (DIV17)

O=C(O)[C@@H]1[C@@H]2C[C@H]3c4[nH]c5ccccc5c4CCN3C[C@@H]2CC[C@@H]1O
active: Potency (DIV17) 5.73 µM
inactive: activity change, negative = inhibition [2] -27% | outcome [3] | outcome [5]
12.6 µM (active) and inactive: Potency [1]

C[C@@H](C(=O)O)c1ccc(C(=O)c2ccccc2)s1
active: Potency [1] 0.251 µM
inactive: activity change, negative = inhibition [2] 4.12% | outcome [3] | outcome [5] | Potency [6] | Potency [7] | Potency (7G8) | Potency (CP215) | Potency (DFO2036) | Potency (DIV14) | Potency (DIV17) | Potency (GB4) | Potency (ICS) | Potency (W2)

C[C@@H]1O[C@H](O[C@@H]2[C@H](C)O[C@H](O[C@@H]3[C@H](C)O[C@H](O[C@H]4CC[C@]5(C)[C@@H](CC[C@@H]6[C@H]5C[C@@H](O)[C@]5(C)[C@@H](C7=CC(=O)OC7)CC[C@]65O)C4)C[C@@H]3O)C[C@@H]2O)C[C@H](O)[C@@H]1O
inactive: Potency [1] | Potency [4] > 20.6 µM | outcome [5]

O=C(Nc1ccccc1)OC[C@H](CN1CCCCC1)OC(=O)Nc1ccccc1
inactive: activity change, negative = inhibition [2] -6.24% | outcome [3] | Potency [4] > 20.6 µM | outcome [5] | Potency [7] | Potency (CP215) | Potency (DIV14) | Potency (DIV17) | Potency (GB4) | Potency (ICS)
active: Potency [1] 12.6 µM | Potency [11] 0.398 µM
